The nature of assay [1]: qHTS assay to identify small molecule agonists of the hypoxia (HIF-1) signaling pathway - cell viability counter screen (AID 1224844; calls by dose curve; also: nearly all actives have a fitted effect of over 50% in size; also: potency is read from the fitted curve at half-maximal effect). Put shortly:
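Tox21 10K compounds were added to HRE-bla ME-180 cells (0.5% dialyzed FBS) and incubated 17 hrs at 37C; ATP-based CellTiter-Glo luminescence then reported cell viability in the same wells.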
In general terms: qHTS replaces the single test concentration by a dilution series.

A short description of assay [2]: qHTS assay to identify small molecule agonists of the hypoxia (HIF-1) signaling pathway (AID 1224846; active = well fitted activation curve with a large enough effect in the signal ratio in the repeat runs, not every such curve was filed as active; the % refers to the signal ratio). Put shortly:
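Steps: seed ME-180 HRE-bla cells (2,000/well, 0.5% dialyzed FBS); incubate 5 hrs at 37C; pin-transfer compounds or DMSO; incubate 17 hrs; add LiveBLAzer B/G substrate CCF4-AM; measure reporter activation by FRET.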

A short description of assay [3]: qHTS assay to identify small molecule agonists of H2AX - cell viability counter screen (AID 1224847; calls by dose curve; also: nearly all actives have a fitted effect of over 30% in size; also: potency is read from the fitted curve at half-maximal effect). Put shortly: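 Cytotoxicity counter screen in wild-type CHO-K1 cells: a 3 hr compound treatment at 37C across 15 concentrations, followed by CellTiter-Glo luminescence to gauge viable cells.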
A short description of assay [4]: qHTS RealTime-Glo MT Cell Viability Assay in HepG2 cells - 24 hour (AID 1224867). Also: nearly all actives have a fitted effect of over 50% in size. Also: potency is read from the fitted curve at half-maximal effect. The method in brief:
(§1)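 Viability was tracked continuously by NanoLuc luminescence from prosubstrate reduced by living HepG2 cells, at successive time points over 40 h of compound exposure. Cells with reagent were preincubated 5 h at 37 °C before compound addition.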

Assay [5] can be described thus: qHTS RealTime-Glo MT Cell Viability Assay in HEK293 cells - 32 hour (AID 1224868). Also: nearly all actives have a fitted effect of over 50% in size. Also: potency is read from the fitted curve at half-maximal effect. The method in brief: (§2)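 Viability tracked continuously by luminescence as live cells reduce a prosubstrate for NanoLuc; HEK293 cells preincubated 5 h, compound-treated at 37 C, and read at 0, 8, 16, 24, 32 and 40 h.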
Assay [6] in a line: qHTS RealTime-Glo MT Cell Viability Assay in HepG2 cells - 40 hour (AID 1224870). Also: nearly all actives have a fitted effect of over 50% in size. Also: potency is read from the fitted curve at half-maximal effect. The method in brief:
(§3)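 HepG2 cells mixed with RealTime-Glo MT reagents (NanoLuc plus cell-permeant prosubstrate) were seeded at 600 cells/well, incubated 5 h at 37 C/5% CO2, then pinned with compounds in DMSO; nonlytic luminescence tracked viability during 40 h treatment.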

Assay [7] in a line: A CellTox Green Cytotoxicity Assay to monitor cytotoxicity in HEK293 cells - 40 hour (AID 1224871). Also: nearly all actives have a fitted effect of over 45% in size. Also: potency is read from the fitted curve at half-maximal effect. Put shortly: (§4)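 Cytotoxicity was tracked continuously in HEK293 cells by a DNA-binding dye excluded from viable cells. Compounds were transferred in DMSO 5 h after seeding; fluorescence was recorded at intervals up to 40 h.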
Assay [8] can be described thus: qHTS RealTime-Glo MT Cell Viability Assay in HEK293 cells - 16 hour (AID 1224872). Also: nearly all actives have a fitted effect of over 50% in size. Also: potency is read from the fitted curve at half-maximal effect. Put shortly: as §2
Assay [9] can be described thus: qHTS RealTime-Glo MT Cell Viability Assay in HepG2 cells - 8 hour (AID 1224873). Also: nearly all actives have a fitted effect of over 55% in size. Also: potency is read from the fitted curve at half-maximal effect. The method in brief: as §3
The nature of assay [10]: qHTS RealTime-Glo MT Cell Viability Assay in HEK293 cells - 40 hour (AID 1224874). Also: nearly all actives have a fitted effect of over 50% in size. Also: potency is read from the fitted curve at half-maximal effect. As to conditions: RealTime-Glo luminescence; max response: stronger effect = lower value. The method in brief:
(§5)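 Nonlytic bioluminescent viability monitoring. HEK293 at 600 cells/well with reagent; 5 h settle; compound transfer by pintool; plates held at 37 C and read at set time points.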

Assay [11] is described as follows: A CellTox Green Cytotoxicity Assay to monitor cytotoxicity in HepG2 cells - 16 hour (AID 1224876). Also: nearly all actives have a fitted effect of over 45% in size. Also: potency is read from the fitted curve at half-maximal effect. Put shortly:
(§6)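 Real-time, homogeneous cytotoxicity readout: dead-cell DNA staining by CellTox Green in HepG2 monolayers, fluorescence measured at timed intervals up to 40 h of continuous compound exposure.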

Assay [12] can be described thus: A CellTox Green Cytotoxicity Assay to monitor cytotoxicity in HepG2 cells - 24 hour (AID 1224878). Also: nearly all actives have a fitted effect of over 45% in size. Also: potency is read from the fitted curve at half-maximal effect. The method in brief: as §6
Assay [13] can be described thus: A CellTox Green Cytotoxicity Assay to monitor cytotoxicity in HepG2 cells - 40 hour (AID 1224879). Also: nearly all actives have a fitted effect of over 40% in size. Also: potency is read from the fitted curve at half-maximal effect. The method in brief:
as §6

Assay [14] is described as follows: qHTS RealTime-Glo MT Cell Viability Assay in HEK293 cells - 0 hour (AID 1224880). Also: nearly all actives have a fitted effect of over 45% in size. Also: potency is read from the fitted curve at half-maximal effect. Put shortly:
as §5

The nature of assay [15]: qHTS assay to identify small molecule antagonists of the estrogen related receptor (ERR) signaling pathway from Tox21 library (AID 1224848). Also: nearly all actives have a fitted effect of over 50% in size. Also: potency is read from the fitted curve at half-maximal effect. Put shortly: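 Cells: ERR line, 2,000/well; 6 h preincubation 37 C/5% CO2. Cpd in DMSO via pin tool; 18 h, 37 C. ONE-Glo, 30 min RT, luminescence.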
A short description of assay [16]: qHTS assay to identify small molecule agonists of the estrogen related receptor (ERR) signaling pathway from Tox21 library (AID 1224849; calls by dose curve; also: nearly all actives have a fitted effect of over 15% in size). The conditions noted are these: ERR reporter cell line, ONE-Glo luciferase, 18 h; at 92.4 µM (top of the series) unless noted. Put shortly: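 Agonist signal is luciferase luminescence from an ERR reporter cell line treated 18 h at 37 C with DMSO-dissolved compounds, read 30 min after ONE-Glo addition at room temperature.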

A short description of assay [17]: A CellTox Green Cytotoxicity Assay to monitor cytotoxicity in HEK293 cells - 24 hour (AID 1224875). Also: nearly all actives have a fitted effect of over 45% in size. Also: potency is read from the fitted curve at half-maximal effect. The method in brief:
as §4

The nature of assay [18]: A CellTox Green Cytotoxicity Assay to monitor cytotoxicity in HEK293 cells - 0 hour (AID 1224869). Also: nearly all actives have a fitted effect of over 50% in size. Put shortly: as §4
The nature of assay [19]: qHTS RealTime-Glo MT Cell Viability Assay in HepG2 cells - 32 hour (AID 1224877). Also: nearly all actives have a fitted effect of over 55% in size. Also: potency is read from the fitted curve at half-maximal effect. Put shortly: as §1

Molecules are shown by their SMILES. Where “and” joins values, the source holds several entries; their conditions need not be identical. Equal entries are not always repeated. A number with no mark means an inactive call. Records with an inconclusive call do not appear. Calls of active or inactive are those of the source. Unless noted, calls follow the shape of the dose curve; as a rule, active = well fitted curve in the direction sought with a large enough effect in the repeat runs; inconclusive = weak or mixed curves; inactive = no such curve, though single readings can be large; an effect the other way counts as inactive or inconclusive.
% is scaled to controls: 0 for no effect and ±100 for the full control effect.

In the case of `O=[N+]([O-])c1cccc2cccc([N+](=O)[O-])c12`, the Potency entry in [1], in assay [2], in assay [3], in assay [4], in assay [5] and in [6] was “inactive” each time. Moreover, the Potency entry in assay [7], in assay [8], in [9], in assay [11], in assay [12] and in [13] was “inactive” each time. For the same compound, the Potency entry in assay [14] is “inactive”. Also, the max response in assay [10] is -12.3%.

`COP(=O)(OC)O/C(=C\Cl)c1cc(Cl)c(Cl)cc1Cl`: the Potency entry in assay [1], in assay [3], in assay [5], in assay [7], in assay [8] and in [17] was “inactive” each time. Also, the Potency result in assay [11] and in assay [14] was “inactive” each time. Further, the Potency in assay [15] is 21.7 µM (active). For the same compound, in assay [16], the activity change, positive = activation is -68.1%. In addition, the max response in assay [10] is 0.507%.

As to `CCCN`, the Potency result in [1], in assay [2], in [3], in assay [5], in assay [18] and in assay [6] was “inactive” each time. For the same compound, the Potency result in assay [7], in assay [8], in assay [9], in [11], in assay [19] and in assay [12] was “inactive” in each case. Besides, the Potency result in assay [13] and in [14] was “inactive” throughout. In addition, in [10], the max response is -0.242%.

As to `NC1CCC(CC2CCC(N)CC2)CC1` (stereo not given), the Potency entry in assay [1], in [2], in assay [3], in assay [4], in assay [18] and in assay [6] was “inactive” each time. Further, the Potency result in [7], in assay [8], in assay [9], in assay [17], in assay [11] and in [19] was “inactive” throughout. Also, the Potency result in assay [12], in [13] and in assay [14] was “inactive” throughout.

With `O=C1C(Cl)=C(Cl)C(=O)C(Cl)=C1Cl`, the Potency is 54.8 µM (active) and 38.9 µM (active) in assay [1]; 24.3 µM (active) in [15]; 24.5 µM (active) and 19.5 µM (active) in assay [5]; 17.3 µM (active) and 19.5 µM (active) in assay [7]; 27.4 µM (active) in assay [8]; 43.5 µM (active) and 21.9 µM (active) in [9]. Also, the Potency in [10] was 21.8 µM (active) and 21.9 µM (active); in assay [17] it was 21.8 µM (active) and 24.5 µM (active); in assay [11], 48.8 µM (active) and 19.5 µM (active); in assay [12] it was 24.5 µM (active) and 17.4 µM (active); in [13] it was 21.8 µM (active) and 17.4 µM (active); in assay [14], 3.08 µM (active) and 9.77 µM (active). In addition, the Potency result in assay [3] and in [18] was “inactive” each time. Besides, in assay [16], the activity change, positive = activation was -23.7% and -49%.

`CCOP(=S)(OCC)SC(CCl)N1C(=O)c2ccccc2C1=O` (stereo not given): the Potency entry in [1], in assay [2], in assay [3], in assay [4], in assay [5] and in [18] was “inactive” throughout. In addition, the Potency entry in [6], in assay [7], in assay [8], in assay [9], in assay [17] and in assay [11] was “inactive” throughout. The Potency result in assay [19] is “inactive”. Further, the activity change, positive = activation in [16] was -14.9%. Moreover, the max response in assay [10] is 6.49%.

On to `Cc1cc(C2CC2)nc(Nc2ccccc2)n1`, for which the Potency entry in assay [1], in assay [2], in [15], in assay [18], in [6] and in assay [17] was “inactive” each time. For the same compound, the activity change, positive = activation in assay [16] was 13.7% (active). The figures for the Potency in assay [5], in assay [8] and in assay [10] were 24.5 µM (active), 21.9 µM (active) and 21.9 µM (active), respectively.

As for `CN(C)c1ccc(N)cc1`, the Potency entry in assay [1], in assay [2], in assay [18], in assay [6], in assay [11] and in assay [19] was “inactive” each time. Besides, the Potency entry in assay [12], in assay [13] and in [14] was “inactive” in each case. Further, the Potency was 87.6 µM (active) in assay [3], 24 µM (active) in [5], 42.6 µM (active) in assay [8] and 47.8 µM (active) in [10].

With `ClC1(Cl)C2(Cl)C3(Cl)C4(Cl)C(Cl)(Cl)C5(Cl)C3(Cl)C1(Cl)C5(Cl)C24Cl` (stereo not given), the Potency result in assay [1], in assay [2], in [3], in [15], in assay [4] and in assay [5] was “inactive” in each case. Also, the Potency entry in assay [18], in [6], in [7], in [8], in assay [9] and in assay [17] was “inactive” each time. In addition, the Potency entry in assay [11], in assay [12], in assay [13] and in [14] was “inactive” each time. Besides, the activity change, positive = activation in assay [16] was 2.52%. The max response in [10] was -13.1%.

For `Fc1ccc(C(OCCN2CCN(CCCc3ccccc3)CC2)c2ccc(F)cc2)cc1`, the Potency in [1] was 16.9 µM (active); in assay [3], 55.2 µM (active); in assay [15], 6.68 µM (active); in assay [4], 23.9 µM (active); in [5], 9.52 µM (active); in assay [6] it was 26.8 µM (active). For the same compound, the Potency is 21.3 µM (active) in assay [7]; 8.49 µM (active) in [8]; 23.9 µM (active) in assay [9]; 9.52 µM (active) in [10]; 23.9 µM (active) in assay [17]; 23.9 µM (active) in assay [11]. Also, the Potency in assay [19] and in assay [13] was 23.9 µM (active) throughout. Also, the activity change, positive = activation in [16] is -58.9% [at 42.5 µM]. The Potency entry in assay [18] and in [14] was “inactive” throughout.

Turning to `CCOP(=S)(OCC)Oc1cc(C)nc(N(CC)CC)n1`, the Potency entry in assay [1], in assay [2], in [3], in [4], in assay [5] and in assay [6] was “inactive” in each case. Besides, the Potency entry in assay [7], in assay [8], in assay [9], in assay [17], in assay [11] and in assay [19] was “inactive” throughout. For the same compound, the Potency result in [12], in assay [13] and in assay [14] was “inactive” each time. In assay [16], the activity change, positive = activation is -21.1%. In addition, in assay [10], the max response is 2.8%.

As for `COc1ccc2c3c1O[C@H]1[C@H](O)CC[C@H]4[C@@H](C2)N(C)CC[C@@]341`, the Potency result in assay [1], in [2], in assay [3], in [4], in [5] and in [18] was “inactive” throughout. Moreover, the Potency entry in assay [6], in assay [7], in assay [8], in assay [9], in [17] and in [11] was “inactive” in each case. Also, the Potency result in assay [19], in assay [12], in assay [13] and in assay [14] was “inactive” in each case. Besides, in assay [10], the max response is -1.3%.

As for `CNC(C)(C)Cc1ccccc1`, the Potency entry in assay [1], in [2], in [3], in [4], in assay [5] and in assay [18] was “inactive” in each case. For the same compound, the Potency entry in assay [6], in assay [7], in assay [8], in assay [9], in assay [17] and in assay [11] was “inactive” in each case. The Potency result in assay [19], in assay [12] and in [13] was “inactive” throughout. Further, the max response in [10] is 6.36%.

As to `[O-][Cl+3]([O-])([O-])O`, the Potency entry in assay [1], in [2], in assay [3], in assay [4], in assay [5] and in assay [18] was “inactive” each time. Also, the Potency result in [6], in assay [7], in [8], in assay [9], in assay [17] and in [11] was “inactive” throughout. In addition, the Potency entry in assay [19], in [12], in assay [13] and in [14] was “inactive” each time. Besides, the max response in assay [10] is 7.85%.

The record behind these values is PubChem BioAssay (Tox21).
